Results published in PubChem BioAssay (EPA / NIEHS).
“And” between values parts separate entries of the source, which are not always exact repeats. Equal values may be shown once. Inconclusive results are not listed. The source holds several records for some structures; these can differ, active in one and inactive in another. The source made the active and inactive calls. Rule for the calls, unless noted: active = hit-call score of the fitted dose curve at least 0.9, where 1 is the maximum; inactive = score below 0.9.

Key:
[1] = read-out: CD38, CD38 (gene 952); assay: BSK_SAg_CD38: BioMAP Diversity Plus: SAg Assay for CD38 Biomarker Activity (AID 2283087); conditions: primary human HUVEC with PBMC; actives raise or lower the signal
In short: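 Human HUVEC plus PBMC co-culture stimulated with superantigen; CD38 measured by ELISA 24 h after chemical dosing. Fluorescence read-out, bidirectional fit against DMSO; cytotoxicity tracked in parallel by SRB and Alamar Blue.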

[2] = read-out: Monocyte Chemoattractant Protein-1 (MCP1), CCL2 (gene 6347); assay: BSK_SAg_MCP1: BioMAP Diversity Plus: SAg Assay for Monocyte Chemoattractant Protein-1 (MCP1) Biomarker Activity (AID 2283090); conditions: primary human HUVEC with PBMC; actives raise or lower the signal
In short: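 MCP-1 levels in the endothelial–PBMC SAg co-culture were quantified by ELISA at 24 h post-dosing; both increases and decreases versus DMSO scored. Cytotoxicity monitored by SRB total protein in parallel cultures.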

[3] = read-out: E-selectin (Homo sapiens) (UniProt P16581); assay: BSK_SAg_Eselectin: BioMAP Diversity Plus: SAg Assay for Eselectin Biomarker Activity (AID 2283091); conditions: primary human HUVEC with PBMC; actives raise or lower the signal
In short: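 Human umbilical vein endothelial cells co-cultured with peripheral blood mononuclear cells, SAg system. E-selectin is measured by ELISA 24 h after dosing and fitted bidirectionally against DMSO. Cytotoxicity is checked by SRB staining of parallel cultures.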

[4] = read-out: Monokine induced gamma interferon (MIG), CXCL9 (gene 4283); assay: BSK_SAg_MIG: BioMAP Diversity Plus: SAg Assay for Monokine induced gamma interferon (MIG) Biomarker Activity (AID 2283092); conditions: primary human HUVEC with PBMC; actives raise or lower the signal
In short: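 Values reflect bidirectional fitting of ELISA-measured MIG against DMSO vehicle, taken 24 h after dosing of a co-culture of human umbilical vein endothelial cells and peripheral blood mononuclear cells.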

[5] = read-out: Interleukin-8 (IL8), CXCL8 (gene 3576); assay: BSK_SAg_IL8: BioMAP Diversity Plus: SAg Assay for Interleukin-8 (IL8) Biomarker Activity (AID 2283094); conditions: primary human HUVEC with PBMC; actives raise or lower the signal
In short: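 ELISA read-out of IL-8 in a primary human vascular co-culture (umbilical vein endothelium plus PBMC), taken 24 h after compound addition. Values derive from bidirectional fits against DMSO negative controls.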

[6] = BSK_SAg_Proliferation: Cell Proliferation Assessment in the BioMAP Diversity Plus: SAg Assay (AID 2283095); conditions: primary human HUVEC with PBMC;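 note: relative cell number as total protein by SRB absorbance in sub-confluent culture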
In short: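 Cells (endothelium plus PBMC, human primary) were dosed with chemical, cultured 96 h, fixed in 10% TCA and stained with 0.1% SRB. Absorbance at 560 nm gave relative protein, fitted bidirectionally relative to DMSO.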

[7] = BSK_SAg_SRB: Viability Assessment in the BioMAP Diversity Plus: SAg Assay (AID 2283096); conditions: primary human HUVEC with PBMC;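 note: cells read one day after compound addition; hits may be either gain or loss of signal compared with DMSO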
In short: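 Endothelial/PBMC primary human co-culture; compound 24 h; fix 10% TCA, stain 0.1% SRB, A560; protein content as cytotoxicity proxy; bidirectional curve fit, DMSO = baseline.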

[8] = read-out: Interferon-inducible T-cell alpha chemoattractant (ITAC), CXCL11 (gene 6373); assay: BSK_hDFCGF_ITAC: BioMAP Diversity Plus: hDFCGF Assay for Interferon-inducible T-cell alpha chemoattractant (ITAC) Biomarker Activity (AID 2284251); conditions: primary human foreskin fibroblasts
In short: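 ELISA readout of I-TAC after 24 h chemical exposure; human dermal foreskin fibroblast primary cells. Positive-direction fitting vs DMSO baseline. Parallel SRB total-protein staining (0.1% SRB after 10% TCA fixation, 560 nm) flags cytotoxicity.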

[9] = read-out: Epidermal growth factor receptor (EGFR), EGFR (gene 1956); assay: BSK_BE3C_EGFR: BioMAP Diversity Plus: BE3C Assay for Epidermal growth factor receptor (EGFR) Biomarker Activity (AID 2284281); conditions: primary human bronchial epithelial cells
In short: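 Primary human lung bronchial epithelial cells; compound, 24 h; EGFR measured by ELISA; positive-direction fit vs DMSO baseline.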

[10] = read-out: KRT18 (gene 3875); assay: BSK_BE3C_Keratin818: BioMAP Diversity Plus: BE3C Assay for Keratin 818 Biomarker Activity (AID 2284282); conditions: primary human bronchial epithelial cells
In short: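 Chemicals are added to human lung bronchial epithelial primary cells (BE3C system) and incubated 24 h. Keratin 8/18 is then measured by ELISA, with parallel SRB total-protein staining gauging overt cytotoxicity.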

[11] = read-out: Matrix Metallopeptidase 9 (MMP9), MMP9 (gene 4318); assay: BSK_BE3C_MMP9: BioMAP Diversity Plus: BE3C Assay for Matrix Metallopeptidase 9 (MMP9) Biomarker Activity (AID 2284283); conditions: primary human bronchial epithelial cells
In short: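 Human primary bronchial epithelial cells exposed 24 h to compound. MMP9 quantified by ELISA. SRB total-protein staining of parallel cultures assesses cytotoxicity. Positive-direction fit relative to DMSO.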

[12] = read-out: TIMP metallopeptidase inhibitor 2 (TIMP2), TIMP2 (gene 7077); assay: BSK_hDFCGF_TIMP2: BioMAP Diversity Plus: hDFCGF Assay for TIMP metallopeptidase inhibitor 2 (TIMP2) Biomarker Activity (AID 2284289); conditions: primary human foreskin fibroblasts
In short: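 Primary human foreskin fibroblasts in the hDFCGF system, dosed for 24 h; TIMP-2 level measured by ELISA, fitted in the positive direction against DMSO; cytotoxicity checked in parallel by sulforhodamine B total protein staining.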

[13] = read-out: Thrombomodulin, THBD (gene 7056); assay: BSK_LPS_Thrombomodulin: BioMAP Diversity Plus: LPS Assay for Thrombomodulin Biomarker Activity (AID 2284296); conditions: primary human HUVEC with PBMC
In short: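 Human umbilical vein endothelial cells co-cultured with PBMC and stimulated with LPS; cell-surface thrombomodulin measured by ELISA 24 hours after compound. Gain or loss versus DMSO; cytotoxicity checked by SRB staining in parallel cultures.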

[14] = biological target: Hepatocyte nuclear factor 3-beta (Homo sapiens) (UniProt Q9Y261); assay: ATG_FoxA2_CIS: Attagene CIS-FACTORIAL HepG2 Assay for human Forkhead box A2 (FOXA2) (AID 2282942); conditions: HepG2 cis-reporter transcription factor activity, 24 h; actives raise or lower the signal
Chain of Hepatocyte nuclear factor 3-beta (Homo sapiens) (Q9Y261 whole entry, looked up): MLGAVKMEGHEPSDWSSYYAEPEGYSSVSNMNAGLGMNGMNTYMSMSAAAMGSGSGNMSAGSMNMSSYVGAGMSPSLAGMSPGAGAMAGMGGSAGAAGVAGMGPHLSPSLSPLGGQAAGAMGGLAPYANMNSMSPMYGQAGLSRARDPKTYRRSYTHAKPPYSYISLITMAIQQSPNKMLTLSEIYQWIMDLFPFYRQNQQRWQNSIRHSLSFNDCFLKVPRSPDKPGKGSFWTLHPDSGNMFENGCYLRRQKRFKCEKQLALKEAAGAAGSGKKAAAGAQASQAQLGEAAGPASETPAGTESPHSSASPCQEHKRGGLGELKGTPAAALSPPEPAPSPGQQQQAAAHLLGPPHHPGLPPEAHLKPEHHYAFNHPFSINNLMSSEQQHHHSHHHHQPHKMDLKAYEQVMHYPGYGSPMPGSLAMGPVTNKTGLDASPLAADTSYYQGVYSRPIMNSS
In short: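 Endogenous transcription factor activity was read in HepG2 cells carrying transiently transfected cis-promoter reporter units. After 24 h dosing, reporter mRNA was quantified by RT-PCR and capillary electrophoresis, and values fitted bidirectionally versus DMSO.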

[15] = biological target: Oxysterols receptor LXR-alpha (Homo sapiens) (UniProt Q13133); assay: ATG_LXRa_TRANS: Attagene TRANS-FACTORIAL HepG2 Assay for human Liver X Receptor alpha (LXRa) (AID 2282980; active = hit-call score of the fitted dose curve at least 0.9, where 1 is the maximum); conditions: HepG2 Attagene TRANS reporter, LXRa transactivation
Chain of Oxysterols receptor LXR-alpha (Homo sapiens) (Q13133 whole entry, looked up, the tested form may be a part): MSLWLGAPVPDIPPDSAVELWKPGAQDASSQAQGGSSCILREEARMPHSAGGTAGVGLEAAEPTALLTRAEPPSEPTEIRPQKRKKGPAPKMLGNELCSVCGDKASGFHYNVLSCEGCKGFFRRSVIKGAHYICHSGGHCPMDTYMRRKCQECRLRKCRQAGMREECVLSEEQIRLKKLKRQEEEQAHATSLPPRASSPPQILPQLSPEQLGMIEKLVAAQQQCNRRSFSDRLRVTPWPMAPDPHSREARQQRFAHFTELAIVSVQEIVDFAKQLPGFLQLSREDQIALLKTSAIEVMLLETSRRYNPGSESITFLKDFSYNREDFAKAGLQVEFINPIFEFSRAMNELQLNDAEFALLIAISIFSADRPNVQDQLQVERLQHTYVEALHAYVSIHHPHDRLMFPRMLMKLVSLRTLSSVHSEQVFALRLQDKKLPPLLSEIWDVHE
In short: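 HepG2 cells transiently transfected with GAL4-UAS reporter units for chimeric NR-Gal4 proteins, exposed to chemicals for 24 h. Reporter mRNA quantified by RT-PCR and capillary electrophoresis; gain of signal fitted relative to DMSO.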

[16] = biological target: human Retinoid X Receptor beta (RXRb), RXRB (gene 6257) (UniProt P28702); assay: ATG_RXRb_TRANS: Attagene TRANS-FACTORIAL HepG2 Assay for human Retinoid X Receptor beta (RXRb) (AID 2283013; active = hit-call score of the fitted dose curve at least 0.9, where 1 is the maximum)
Chain of human Retinoid X Receptor beta (RXRb), RXRB (gene 6257) (P28702 whole entry, looked up, the tested form may be a part): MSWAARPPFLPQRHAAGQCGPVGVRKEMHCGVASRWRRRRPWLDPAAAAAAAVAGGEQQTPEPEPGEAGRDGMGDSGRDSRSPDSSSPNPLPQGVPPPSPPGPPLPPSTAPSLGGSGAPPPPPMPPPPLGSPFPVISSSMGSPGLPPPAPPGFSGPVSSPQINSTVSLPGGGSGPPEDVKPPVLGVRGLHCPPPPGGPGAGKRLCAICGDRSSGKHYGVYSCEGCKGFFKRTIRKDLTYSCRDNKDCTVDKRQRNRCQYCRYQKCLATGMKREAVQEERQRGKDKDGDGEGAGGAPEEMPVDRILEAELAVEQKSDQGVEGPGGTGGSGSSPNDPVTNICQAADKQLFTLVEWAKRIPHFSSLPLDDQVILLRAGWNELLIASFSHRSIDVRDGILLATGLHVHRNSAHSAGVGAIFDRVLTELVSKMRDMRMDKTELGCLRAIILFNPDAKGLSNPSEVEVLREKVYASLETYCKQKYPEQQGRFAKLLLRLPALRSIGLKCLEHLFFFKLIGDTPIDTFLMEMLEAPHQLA
In short: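 Transfect HepG2 with GAL4-UAS multi-reporter constructs (chimeric NR-Gal4, TRANS format); dose compound 24 h; isolate RNA, RT-PCR, FAM primer extension, HpaI digest; quantify by capillary electrophoresis; positive direction vs DMSO.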

[17] = biological target: human Thyroid Receptor alpha (THRa1), THRA (gene 7067) (UniProt P10827); assay: ATG_THRa1_TRANS: Attagene TRANS-FACTORIAL HepG2 Assay for human Thyroid Receptor alpha (THRa1) (AID 2283014; active = hit-call score of the fitted dose curve at least 0.9, where 1 is the maximum)
Chain of human Thyroid Receptor alpha (THRa1), THRA (gene 7067) (P10827 whole entry, looked up, the tested form may be a part): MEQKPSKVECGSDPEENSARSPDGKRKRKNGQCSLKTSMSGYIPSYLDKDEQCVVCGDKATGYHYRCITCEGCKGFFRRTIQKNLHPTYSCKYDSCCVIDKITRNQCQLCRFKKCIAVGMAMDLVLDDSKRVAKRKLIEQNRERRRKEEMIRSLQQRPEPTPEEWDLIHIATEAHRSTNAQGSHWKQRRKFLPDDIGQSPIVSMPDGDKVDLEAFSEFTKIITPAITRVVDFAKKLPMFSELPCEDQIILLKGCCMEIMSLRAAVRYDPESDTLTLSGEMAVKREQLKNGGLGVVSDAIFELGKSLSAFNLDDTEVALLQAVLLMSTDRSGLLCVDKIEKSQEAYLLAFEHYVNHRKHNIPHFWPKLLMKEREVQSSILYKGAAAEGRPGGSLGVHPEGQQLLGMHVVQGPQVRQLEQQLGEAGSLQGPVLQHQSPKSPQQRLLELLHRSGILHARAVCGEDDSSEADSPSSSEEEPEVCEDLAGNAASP
In short: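 HepG2 cells transiently transfected with chimeric NR-Gal4 and GAL4-UAS reporter units, dosed 24 h. Reporter mRNA quantified by RT-PCR, fluorescent labeling, HpaI digestion and capillary electrophoresis; gain-of-signal fit versus DMSO.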

[18] = ATG_TCF_b_cat_CIS: Attagene CIS-FACTORIAL HepG2 Assay for human T-Cell-Factor with beta-catenin (TCF/b-cat) (AID 2282965); conditions: HepG2 TCF/beta-catenin cis-reporter transcription, actives raise or lower the signal
In short: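 Using capillary electrophoresis as the read-out, labelled reporter cDNA fragments from transiently transfected HepG2 were sized and quantified. Exposure lasted 24 hours; activity in either direction was referenced to DMSO.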

[19] = biological target: mouse Estrogen Receptor alpha (Era), Esr1 (gene 13982) (UniProt P19785); assay: NVS_NR_mERa: NovaScreen (NVS) Nuclear Receptor Binding Assay for mouse Estrogen Receptor alpha (Era) (AID 2283378; active = hit-call score of the fitted dose curve at least 0.9, where 1 is the maximum;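 note: hit means loss of bound radioligand signal relative to DMSO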)
Chain of mouse Estrogen Receptor alpha (Era), Esr1 (gene 13982) (P19785 whole entry, looked up): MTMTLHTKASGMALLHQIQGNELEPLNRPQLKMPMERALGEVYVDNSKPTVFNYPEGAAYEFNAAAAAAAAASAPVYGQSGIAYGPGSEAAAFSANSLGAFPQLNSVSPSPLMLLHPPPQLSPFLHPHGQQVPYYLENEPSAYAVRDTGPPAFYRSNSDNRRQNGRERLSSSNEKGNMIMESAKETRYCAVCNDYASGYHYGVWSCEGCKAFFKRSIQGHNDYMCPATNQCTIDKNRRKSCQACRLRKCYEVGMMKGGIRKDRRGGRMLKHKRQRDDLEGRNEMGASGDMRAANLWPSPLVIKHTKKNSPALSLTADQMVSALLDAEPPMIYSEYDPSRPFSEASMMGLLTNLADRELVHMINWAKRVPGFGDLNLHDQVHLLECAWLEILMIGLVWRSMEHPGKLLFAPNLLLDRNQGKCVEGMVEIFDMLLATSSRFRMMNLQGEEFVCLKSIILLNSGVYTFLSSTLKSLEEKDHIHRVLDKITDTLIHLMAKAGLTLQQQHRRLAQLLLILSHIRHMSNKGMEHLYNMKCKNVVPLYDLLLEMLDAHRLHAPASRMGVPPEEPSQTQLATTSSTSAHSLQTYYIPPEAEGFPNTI
In short: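 Cell-free radioligand competitive displacement binding, read by filter-based scintillation counting 18 h after dosing. Primary screen run in duplicate at 25 uM, actives retested in concentration series; loss of signal versus DMSO.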

[20] = ATG_TA_CIS: Attagene CIS-FACTORIAL HepG2 Assay for human TA Basal Promoter (AID 2282964); conditions: HepG2 Attagene CIS-factorial TA basal promoter reporter; actives raise or lower the signal
In short: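 Transfected HepG2, 24 h compound exposure; RNA → RT-PCR → FAM primer extension → HpaI cut → CE fluorescence. Gain/loss-of-signal fitted against DMSO negative control. Background-control readout.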

Measured: AC50

Chain of E-selectin (Homo sapiens) (P16581 whole entry, looked up): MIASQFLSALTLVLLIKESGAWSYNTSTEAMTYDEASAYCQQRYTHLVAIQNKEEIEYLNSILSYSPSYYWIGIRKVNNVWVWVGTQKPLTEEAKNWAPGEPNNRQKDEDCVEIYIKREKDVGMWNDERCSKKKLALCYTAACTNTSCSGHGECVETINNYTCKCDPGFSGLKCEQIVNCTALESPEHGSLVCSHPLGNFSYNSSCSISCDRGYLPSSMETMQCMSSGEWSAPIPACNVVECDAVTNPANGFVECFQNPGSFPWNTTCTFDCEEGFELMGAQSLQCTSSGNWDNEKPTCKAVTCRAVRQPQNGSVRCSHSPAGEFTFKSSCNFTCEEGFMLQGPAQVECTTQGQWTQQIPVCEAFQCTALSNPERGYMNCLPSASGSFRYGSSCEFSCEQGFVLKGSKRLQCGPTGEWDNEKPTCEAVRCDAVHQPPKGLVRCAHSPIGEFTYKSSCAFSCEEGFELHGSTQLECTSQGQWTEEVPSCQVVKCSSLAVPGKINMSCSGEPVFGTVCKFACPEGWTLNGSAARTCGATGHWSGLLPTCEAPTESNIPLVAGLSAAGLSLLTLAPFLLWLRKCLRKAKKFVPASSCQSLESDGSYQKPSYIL

CCCCC(CC)COC(=O)C=Cc1ccc(OC)cc1 (stereo unspecified)
inactive: [4] | [8] | [9] | [10] | [11]
active: [1] 28.5 µM and 20 µM | [2] 31.7 µM and 32.3 µM | [3] 25.9 µM and 18.8 µM | [5] 23.5 µM and 36.7 µM | [6] 34.9 µM and 37.8 µM | [7] 31 µM and 35.2 µM | [12] 3.97 µM and 6.38 µM | [13] 10.6 µM and 20 µM

CC1=NN(c2cc(Cl)c(S(=O)(=O)O)cc2Cl)C(=O)C1N=Nc1ccc(S(=O)(=O)O)cc1 (stereo unspecified)
inactive: [14] | [15] | [16] | [17]

O=C(O)/C=C\C(=O)O
inactive: [18] | [17]

COc1cc(CNC(=O)CCCC/C=C/C(C)C)ccc1O
inactive: [1] | [2] | [3] | [4] | [5] | [6] | [7] | [9] | [10] | [11] | [12] | [13]
active: [8] 8.32 µM and 8.05 µM | [12] 27.7 µM

CC(C)(C)C(=O)C(=O)O
inactive: [19]

CC(C)(C)NC(=O)[C@@H]1CN(Cc2cccnc2)CCN1C[C@@H](O)C[C@@H](Cc1ccccc1)C(=O)N[C@H]1c2ccccc2C[C@H]1O
inactive: [18] | [15] | [16] | [17]

Clc1ccccn1
inactive: [14] | [20] | [18] | [17]

COc1ccccc1Oc1c(NS(=O)(=O)c2ccc(C(C)(C)C)cc2)nc(-c2ncccn2)nc1OCCO
active: [6] 6.88 µM and 8.61 µM
not listed: [14] | [15] | [16] | [17] | [18] | [19] | [20]
inactive: all other assays above

CCCc1c(OCCCCc2nn[nH]n2)ccc(C(C)=O)c1O
active: [16] 20.4 µM
inactive: [15] | [17]

O=[N+]([O-])c1cc(S(=O)(=O)Nc2ccccc2)ccc1Nc1ccccc1
inactive: [10]
active: [1] 25 µM and 26 µM | [2] 28.5 µM and 28.6 µM | [3] 12.1 µM and 19.5 µM | [4] 34.1 µM and 35.3 µM | [5] 20 µM and 14.4 µM | [6] 15 µM and 25.7 µM | [7] 29.3 µM and 31.8 µM | [8] 27.4 µM and 24 µM | [9] 20 µM and 19.6 µM | [10] 32 µM | [11] 33.4 µM and 20 µM | [12] 29.8 µM and 30.3 µM | [13] 20 µM and 28.1 µM

CCCCn1cc[n+](C)c1
inactive: [14] | [20] | [15] | [16] | [17]

CC(=O)CC(=O)OC(C)(C)C
inactive: [19]

CC/C=C\CC1=C(C)CCC1=O
inactive: [14] | [15] | [16]

CCO[Si](OCC)(OCC)c1ccccc1
inactive: [14] | [20] | [18] | [16] | [17]

CCCCCCCCCCCCSC#N
active: [19] 6.16 µM

OC(C(F)(F)F)(C(F)(F)F)C(O)(C(F)(F)F)C(F)(F)F
active: [1] 34.1 µM and 21.9 µM | [2] 43.3 µM and 40.8 µM | [3] 23.3 µM and 22.9 µM | [4] 50.6 µM and 49.6 µM | [5] 30 µM and 21.4 µM | [6] 22.9 µM and 36.4 µM | [7] 26.9 µM and 26.8 µM | [8] 21.2 µM and 20.9 µM | [9] 22.7 µM | [11] 30 µM | [12] 6.98 µM and 8.04 µM
inactive: [9] | [10] | [13]

COc1ccccc1OCC(O)CO (stereo unspecified)
inactive: [14] | [20] | [18] | [16] | [17]
